Structures are written as SMILES. Screen size: about 52,000 compounds; about 4,300 (8.3%) were called active. The sample as a whole holds a higher share of actives than the screen did. Unmarked numbers belong to inactive results. Cut-off read from the data, not from the text of the source: active = survival mostly below about 52% (no sharp cut-off); inactive = mostly above about 56%.

The subject of this assay is DeltatarO mutant. The assay can be described thus: growth inhibition of S. aureus wild type versus tarO mutant, primary screen, teichoic acid synthesis inhibitors, RN4220, OD600 (AID 463173). The following applies: OD600, 18 h, stronger effect = lower value, screened at 18.75 µg/mL (by protocol).
Consider `COc1ccc(N2CCN(S(=O)(=O)c3csc(C(N)=O)c3)CC2)cc1`, for which the survival is 90%.
As for `COc1ccc(C2=NC(C)(C)N(CC(=O)Nc3ccc(F)c(F)c3)C2=O)cc1`, the survival was 92%.
For `Cc1ccc(Oc2coc3cc(OCC(=O)NC4CCCCC4)ccc3c2=O)cc1`, the survival is 55%.
Then `Cc1ccc(NC(=O)CSc2nc3c(c(=O)[nH]2)CN(Cc2ccccc2)CC3)cc1Cl`, with 70%.
Turning to `Oc1ccccc1-c1nc(/C=C/c2ccc(F)cc2)nn1-c1ccccc1`, the survival is 26% (active).
Turning to `Cc1c(Cl)cccc1NC(=O)CC(c1cccs1)N1Cc2ccccc2C1=O` (configuration not stated), the survival is 32% (active).
For `O=C(CCn1c(=O)c2cccn2c2cccnc21)Nc1ccccc1Br`, the survival was 74%.
On to `COC(=O)c1ccc(Cl)cc1NC(=O)NCCc1c(C)nn(C)c1C`, for which the survival was 81%.
Take `CC(=O)c1c(C)n(-c2cccc(C)c2)c2ccc(OC(=O)COc3ccccc3)cc12`: the survival is 70%.
As for `Cc1ccc(C)c(Cn2nc(-c3cc(C)ccc3C)ccc2=O)c1`, the survival was 44%.
Then `Cc1ccc(NS(=O)(=O)c2ccc3nc(-c4ccccc4)[nH]c3c2)c(Cl)c1`, with 76%; and `COc1ccc(NC(=O)CSc2nc3c(oc4ccccc43)c(=O)n2-c2ccccc2)cc1OC`, with 63%.
On to `O=C(Cn1nnc(-c2cccc(C(F)(F)F)c2)n1)NCc1ccc(F)cc1`, for which the survival was 77%.
`Cc1cccc(OCC(=O)Nc2ccc3c(c2)N(C)C(=O)c2ccccc2S3)c1`: the survival is 73%.
Consider `CCCN1CCN(CC2=C(C(=O)OCC)C(c3cccc(OC)c3OC)NC(=O)N2)CC1` (configuration not stated), for which the survival was 94%.
Then `Oc1cc2ccsc2c2ccccc12`, with 9% (active); and `COc1ccccc1N1CCN(C(=O)Cn2cnc3onc(-c4ccc(F)cc4)c3c2=O)CC1`, with 84%.
In the case of `CCN(CC)S(=O)(=O)c1ccc2c(c1)nc(CN(C)C(=O)c1cccc(Cl)c1)n2C`, the survival was 71%.
In the case of `Cc1ccc(N2C(=O)C(CC(=O)Nc3ccc(F)cc3)N(Cc3ccc4c(c3)OCO4)C2=O)cc1` (configuration not stated) it was 70%.
Consider `Cc1ccc2oc(-c3cc(NC(=O)/C=C/c4ccco4)ccc3Cl)nc2c1`, for which the survival is 40% (active).
Regarding `Cn1c(=O)c2sccc2n2c(CCC(=O)N3CCN(c4cccc(Cl)c4)CC3)nnc12`, the survival is 193%.
For the compound `O=C(Nc1nnc(S(=O)(=O)N2CCCCCC2)s1)c1cccc(Br)c1`, the survival was 9% (active).
In the case of `Cc1ccc(CSc2oc(-c3cccs3)nc2S(=O)(=O)c2ccccc2)cc1`, the survival is 65%.
`CCCN1CC=C2C(C1)C(c1ccc(C(=O)OC)cc1)C(C#N)=C(N)C2(C#N)C#N` (configuration not stated): the survival was 51% (active).
For `CC(C)(C)OC(=O)N1CCC(c2c(C(=O)N3CCOCC3)cnn2-c2ccccc2Cl)CC1`, the survival is 78%.
Then `O=S(=O)(c1ccc(-c2cnc(C3CC3)o2)cc1)N1CCN(c2cccc(Cl)c2)CC1`, with 75%; and `CCN1CCN(c2cc(C)c3cc(NC(=O)/C=C/c4ccc(C)cc4)ccc3n2)CC1`, with 52%.
In the case of `Cc1cccc(NC(=O)CC2Nc3ccccc3NC2=O)c1` (configuration not stated) it was 71%.
Turning to `Cc1cc(C(=O)Nc2c(C)nc3ccccn3c2=O)ccc1[N+](=O)[O-]`, the survival was 92%.
Regarding `CN(C)c1ccc(/C=N/c2nc3ccccc3o2)cc1`, the survival was 85%.
In the case of `COc1cccc(C(=O)NCCSc2c(-c3ccc(F)cc3)[nH]c3ccccc23)c1OC` it was 52%; in that of `Cc1ccc2nc(-c3ccccn3)c(Nc3ccccc3C)n2c1`, 15%.
Regarding `O=S(=O)(c1ccc(Cl)cc1)c1nc(-c2ccccc2)oc1N1CCN(c2ccccc2)CC1`, the survival is 86%.
In the case of `CCCCCn1c(=O)[nH]c2cc(C(=O)N3CCN(c4cccc(OC)c4)CC3)ccc2c1=O`, the survival was 55% (active).
For the compound `O=C(c1ccc(Br)cc1)N1CCN(CCc2ccncc2)CC1`, the survival was 78%.
In the case of `Cc1ccc(C(CC(=O)NCC2(c3ccccc3)CCCC2)c2ccccc2)c(O)c1` (configuration not stated) it was 101%; in that of `COc1ccc(Br)cc1C1Sc2ccccc2NC2=C1C(=O)c1ccccc12` (configuration not stated), 31% (active); in that of `O=C(CSc1nc2c([nH]c3ccccc32)c(=O)n1-c1ccc(Cl)cc1)NC1CCCCC1`, 87%.
Regarding `O=C(Nc1cccc(-c2nc3ccccc3o2)c1)c1ccc(-c2ccc(Br)cc2)o1`, the survival was 39% (active).
For the compound `CCCOc1ccc(C(=O)N(Cc2ccc(N(C)C)cc2)CC2CCCO2)cc1` (configuration not stated), the survival was 64%.
`Cc1ccc(CCNC(=O)c2ccc3[nH]c(C)c(C)c3c2)cc1`: the survival was 116%.
As to `CC(C)(C)C(=O)Cn1c(=O)n(-c2ccccc2)c(=O)c2c3c(sc21)CCC3`, the survival was 80%.
With `CCCOc1ccc(Oc2nc(NCC(C)C)nc(N3CCOCC3)n2)nn1`, the survival was 74%.
Turning to `CCCCNC(=O)c1c(C)oc2ncn(CC(C)C)c(=O)c12`, the survival is 6% (active).
For the compound `CC(C)CNS(=O)(=O)c1ccc(S(=O)(=O)N2CCCC(C(=O)NC3CCCCC3)C2)cc1` (configuration not stated), the survival is 75%.
Turning to `CN(C(=O)c1cc2nc(-c3ccco3)cc(C(F)(F)F)n2n1)C12CC3CC(CC(C3)C1)C2`, the survival was 110%.
Regarding `CCOc1ccc(NC(=O)Cn2cc(C(=O)c3ccccc3)c(=O)c3cc4c(cc32)OCCO4)cc1`, the survival is 73%.
With `CCOC(=O)c1csc2c1CCC/C2=N/OC(C)=O`, the survival was 86%.
For the compound `COc1cc(Cl)ccc1OC(=O)c1cn(-c2ccccc2OC)c(=O)c2ccccc12`, the survival is 58%.
Then `Cc1ccc(Nc2c(-c3ccc(O)cc3)nc3cccc(C)n23)cc1`, with 84%; and `Cc1ccc(Cl)cc1N1CCN(C(=O)c2ccc(CS(=O)(=O)c3ccccc3C)o2)CC1`, with 50%.
Then `CCCCn1c(NCc2ccc(OC)cc2O)nc2ccccc21`, with 66%.
Then `CCOc1ccc(N(C(C)C(=O)NCCSc2ccc(C)cc2)S(C)(=O)=O)cc1` (configuration not stated), with 45%; and `COCCn1c(C)cc(O)c(C(c2ccc(OC)cc2)N2CCCCC2)c1=O` (configuration not stated), with 83%.
For `Cc1cc(C)cc(OCC(=O)NC(Cc2c[nH]c3ccccc23)C(=O)O)c1` (configuration not stated), the survival was 51%.
In the case of `Cc1cc(/C=C(\C#N)C(=O)N2CCc3ccccc3C2)c(C)n1C` it was 87%; in that of `Cc1ccc(Cn2c3ccccc3c3cnn(CC(=O)N4CCCCCC4)c(=O)c32)cc1`, 19% (active).
`Cc1ccc(NC(=O)c2oc3ccccc3c2NC(=O)c2cc3ccccc3o2)cc1`: the survival is 94%.
On to `Cc1cc(C)c(NC(=O)Cn2c(=O)n(Cc3ccc(C(=O)NCc4ccco4)cc3)c(=O)c3sccc32)c(C)c1`, for which the survival was 173%.
In the case of `Cc1ccc(C)c(N2CCN(C(c3ccccc3)c3nnc(-c4ccccc4)o3)CC2)c1` (configuration not stated), the survival was -5% (active).
`O=S(=O)(c1ccc(OC(F)(F)F)cc1)N1CCC(c2nc3ccccc3s2)CC1`: the survival was 65%.
In the case of `O=C(CSc1ncc2c(n1)-c1ccccc1N(Cc1ccccc1)S2(=O)=O)Nc1ccccc1` it was -5% (active); in that of `CCc1ccc(CNC(=O)c2nn(-c3ccc(OC)c(Cl)c3)c(=O)c3c2c2ccccc2n3C)cc1`, 104%.
Then `CC(C)(C)OC(=O)N1CCC(c2c(C(=O)Nc3cccc(C(F)(F)F)c3)cnn2-c2ccc(F)cc2F)CC1`, with 61%; and `CCOC(=O)C1CCN(C(=O)Cc2cccc3ccccc23)CC1`, with 82%.
For `CC(C)N1CC2=C(OC(N)=C(C#N)C2c2cccnc2)/C(=C/c2cccnc2)C1` (configuration not stated), the survival was 85%.
With `CC(C)(C)c1ccc(OCCSc2nc(-c3cccs3)nc3cc(=O)[nH]n23)cc1`, the survival is 78%.
In the case of `Cc1ccc(C(C)C)c(OCC(=O)Nc2ccc3c(c2)nc(CCNC(=O)c2ccco2)n3C)c1` it was 54%; in that of `Cc1c(Cl)cccc1Nc1nn2c(=O)c3ccc(C(=O)NCCc4ccccc4)cc3nc2s1`, 98%.
As for `CCCN1C(=O)C(Cc2nc3ccccc3c(=O)n2CC)c2cc(Br)ccc21` (configuration not stated), the survival was 34% (active).
As to `COc1ccc(-c2cn3nc(N4CCCC(C(=O)Nc5cc(C)ccc5C)C4)sc3n2)cc1` (configuration not stated), the survival was 76%.
For the compound `Cc1ccc(CSc2ncc(Cl)c(C(=O)NCc3ccccc3)n2)cc1`, the survival is 79%.
On to `FC(F)(F)c1nnc2c3ccccc3c(Cl)nn12`, for which the survival was 95%.
Consider `CCOC(=O)C1CCN(C(=O)Cn2nc(CC)n3c(cc4sccc43)c2=O)CC1`, for which the survival is 134%.
As to `COc1ccccc1-c1nnc(SCCOc2ccccc2C)o1`, the survival is 73%.
As for `Cc1ccc2c(=O)cc(C(=O)N(Cc3ccc(N(C)C)cc3)C3CCS(=O)(=O)C3)oc2c1` (configuration not stated), the survival was 115%.
Turning to `Cc1ccc(S(=O)(=O)NCC(c2ccc(N(C)C)cc2)N2CCCC2)cc1` (configuration not stated), the survival is 98%.
With `Cc1ccc(-n2c(CCC(=O)O)ccc2-c2cccs2)cc1Cl`, the survival was 86%.
Regarding `CSc1ccc(CCNc2ncnc3onc(C)c23)cc1`, the survival is 98%.
Regarding `CN(C)c1ccc(NC(=O)CN2C(=O)c3ccccc3Sc3ccc(C(=O)N4CCCC4)cc32)cc1`, the survival was -2% (active).
On to `COc1ccc(Cn2c(CO)cnc2SCc2ccccc2)cc1`, for which the survival is 89%.
On to `COc1ccc(OC)c(S(=O)(=O)N2CCC(n3c(C)nc4cccnc43)CC2)c1`, for which the survival was 73%.
As for `CCCCC1CCC(C(=O)N2CC(=O)Nc3ccc(Br)cc3C2c2ccc(F)cc2)CC1` (configuration not stated), the survival was 55%.
In the case of `CCC(Cn1nnc2ccccc2c1=O)NC(=O)Nc1ccc(C)c(C)c1` (configuration not stated), the survival was 45%.
In the case of `Cc1cc(C)cc(NC(=O)N2CCC(N3CCN(Cc4ccccc4)C(=O)C3=O)CC2)c1` it was 77%.
`CCc1ccc(NC(=O)CCCc2nc(-c3ccco3)no2)cc1`: the survival was 81%.
Then `CCOC(=O)N1CCN(Cc2nc3cc([N+](=O)[O-])ccc3n2C(C)C)CC1`, with 92%.

(Values after PubChem BioAssay AID463173 (ICCB-Longwood Screening Facility, Harvard Medical School, 2010).)
